Our source for the growth values is PubChem BioAssay (NCI).

Compounds without any hit were thinned out: in the full panel of roughly 83,000, 20% have a hit.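 Percent growth is the endpoint: 0 to 100 indicates growth inhibition (40 means 60% inhibition), 0 means no net growth, and negative values indicate cell death.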 Unmarked numbers belong to inactive results. Calls of active or inactive are those of the source. How the source made its calls: active means growth percent below 10; inactive means the rest.

Common to all, as to experiment: NCI-60 one-dose screen, 48 h (100 = growth as untreated, 0 = no growth, -100 = all killed)
Common to all, as to conditions: 10 µM unless noted

Experiment [1] concerns DU-145 prostate.
Experiment [2] has as its system K-562 leukemia.
The test system of experiment [3] is MALME-3M melanoma.
In experiment [4] the test system is MDA-MB-231 breast.
For experiment [5], the system named is RXF 393 renal.
In experiment [6] the test system is SF-268 CNS.
The subject of experiment [7] is SF-539 CNS.
The subject of experiment [8] is UACC-257 melanoma.
In experiment [9] the test system is M14 melanoma.
Experiment [10] has as its system HCT-15 colon.
In experiment [11] the test system is HT29 colon.
Experiment [12] relates to SNB-75 CNS.
In experiment [13] the test system is SNB-19 CNS.
For experiment [14], the system named is U251 CNS.
The subject of experiment [15] is PC-3 prostate.
Experiment [16] deals with SK-MEL-5 melanoma.
Experiment [17] concerns UACC-62 melanoma.
Experiment [18] relates to LOX IMVI melanoma.
The subject of experiment [19] is SK-MEL-28 melanoma.

Turning to `CCCCCCCCCCCCCCCCS(=O)(=O)Nc1cc(C(=O)NN)cc(C(=O)NN)c1`, the growth in experiment [1] was 81%; in experiment [2], 33.9%; in experiment [3], 85.4%; in experiment [4], 58.2%; in [5], 94.3%; in experiment [6], 43.4%. Besides, the growth was 63.7% in [7]; 107% in experiment [8]; 88% in experiment [9]; 50.5% in experiment [10]; 88% in [11]; 94.3% in experiment [12]. Further, the growth in experiment [13] was 52.2%; in experiment [14], 47.9%; in experiment [15] it was 38.8%; in experiment [16], 73.7%; in experiment [17], 70.3%; in experiment [18], 70%. Further, in [19], the growth is 91.9%.
With `COc1ccc2[nH]c(O)c(/C=c3/ccc4c(c3)N=C(c3ccc(F)cc3)N=4)c2c1`, the growth in experiment [1] is 67.6%; in [2], 57.7%; in [3], -18.6% (active); in [4], 83.2%; in experiment [5], 11.5%; in [6] it was 83.2%. Further, the growth was 80.3% in [7]; 82.5% in [8]; 68.4% in experiment [9]; 50.1% in [10]; 84.5% in experiment [11]; -12.3% (active) in experiment [12]. Moreover, the growth in [13] was 87.1%; in experiment [14], 42.1%; in experiment [15], 47.4%; in experiment [16], 61.5%; in [17] it was 90.1%; in experiment [18], 16.3%. Further, the growth in [19] is 72.7%.
As to `CCC(=O)NC(O)C(Cl)(Cl)C(C)Cl` (stereo not given), the growth was 116% in experiment [1]; 112% in experiment [2]; 87% in experiment [3]; 99.8% in [4]; 111% in [5]; 109% in [6]. Also, the growth in experiment [7] was 99.3%; in experiment [8], 93.4%; in experiment [9], 98.7%; in [10], 95.6%; in [11] it was 95.4%; in [12], 91.7%. Further, the growth is 98.4% in experiment [13]; 98.6% in experiment [14]; 98.2% in experiment [15]; 97.7% in [16]; 97.5% in experiment [17]; 96.4% in experiment [18]. Also, the growth in experiment [19] is 104%.
As to `C#CC[C@@H]1C[C@]2(C)[C@H]3CC=C4[C@H]5[C@@H](C)[C@H](C)CC[C@]5(C(=O)NCCCN5CCN(CCCN)CC5)CC[C@@]4(C)[C@]3(C)CC[C@H]2C(C)(C)[C@H]1OC(C)=O`, the growth in experiment [1] is 0.421% (active); in experiment [2], -23.3% (active); in experiment [3] it was -81% (active); in experiment [4] it was -70.4% (active); in experiment [5], -82.1% (active); in [6], 85%. The growth in experiment [7] was -94% (active); in experiment [8], -32.1% (active); in [9], -69.2% (active); in experiment [10], -83.7% (active); in experiment [11], -72.8% (active); in experiment [12], -61.5% (active). Further, the growth was -46.1% (active) in experiment [13]; -75.8% (active) in experiment [14]; 15% in experiment [15]; -7.08% (active) in [16]; -68.1% (active) in experiment [17]; -83.2% (active) in experiment [18]. Also, in experiment [19], the growth was -84.6% (active).
On to `CCOC(=O)c1sc2nc(-c3cc4ccccc4o3)cc(-c3ccc(Cl)cc3)c2c1N`, for which the growth in experiment [1] is 99.6%; in experiment [2], 102%; in experiment [3] it was 88.5%; in [4], 106%; in experiment [5], 124%; in experiment [6], 97.3%. Further, the growth in [7] was 120%; in experiment [8], 114%; in experiment [9], 112%; in [10], 101%; in experiment [11], 105%; in experiment [12], 74.7%. In addition, the growth in experiment [13] was 101%; in experiment [14] it was 95.8%; in experiment [15], 77%; in [16], 110%; in [17], 66.8%; in experiment [18], 91.6%. In addition, in experiment [19], the growth was 108%.
In the case of `CC1=C(C(=O)Nc2ccc(F)cc2)C(c2ccc(Cl)cc2)C2=C(CC(C)(C)CC2=O)N1` (stereo not given), the growth in experiment [1] was 105%; in experiment [2], 74%; in [3], 160%; in experiment [4], 82%; in [5] it was 96.4%; in [6], 86.3%. Also, the growth in [7] was 94%; in [8], 95.3%; in experiment [9] it was 98.5%; in experiment [10], 84.6%; in experiment [11], 98%; in [12] it was 66%. Also, the growth in experiment [13] was 86%; in [14], 81.6%; in experiment [15], 61.7%; in experiment [16], 75.9%; in experiment [17] it was 77.4%; in experiment [18], 87.8%. In addition, in experiment [19], the growth was 82.6%.
As for `CC(=O)c1nn(-c2ccccc2)/c(=N\N=C\c2coc3ccc(F)cc3c2=O)s1`, the growth in experiment [1] was 111%; in experiment [2], 94.5%; in experiment [3], 102%; in [4] it was 88.3%; in [5], 116%; in [6] it was 87.8%. The growth in [7] was 94.4%; in [8] it was 116%; in experiment [9], 93.5%; in [10] it was 101%; in [11], 108%; in experiment [12], 73.4%. In addition, the growth was 94.4% in [13]; 100% in experiment [14]; 92.6% in [15]; 97.4% in [17]; 95.2% in experiment [18]; 111% in [19].
With `c1ccc(C(Nc2ccccn2)(c2ccccc2)c2ccccc2)cc1`, the growth is 85.6% in experiment [1]; 56% in experiment [2]; 109% in [3]; 66.8% in [4]; 82.9% in experiment [5]; 99.5% in [6]. The growth in [7] is 86.4%; in experiment [8] it was 97.4%; in experiment [9], 87.9%; in experiment [10], 74.1%; in experiment [11], 69.9%; in [12] it was 74.8%. The growth in experiment [14] is 84.3%; in experiment [15], 39.1%; in [16] it was 70.3%; in experiment [17], 59.3%; in experiment [18] it was 100%; in experiment [19] it was 98.5%.
